Assays:
Assay type in all cases: functional
[1] = system: Plasmodium falciparum; experiment: GSK_TCMDC: Inhibition of Plasmodium falciparum 3D7 in whole red blood cells, using parasite LDH activity as an index of growth. Test compounds present at 2uM
[2] = system: Plasmodium falciparum; experiment: GSK_TCMDC: Inhibition of Plasmodium falciparum Dd2 in whole red blood cells, using parasite LDH activity as an index of growth. Test compounds present at 2uM
[3] = system: HepG2; experiment: GSK_TCMDC: Percent inhibition of human HepG2 cell line. Test compounds present at 10uM.

SMILES | Inhibition [1] [%] | Inhibition [2] [%] | Inhibition [3] [%]
Cc1cnc(-c2ccc(NC(=O)c3coc4ccc(N5CC(C)N(C)C(C)C5)cc34)cc2)o1.Cl (configuration not stated) | 96 | 39 | 18
COc1cc(C(=O)NCCCN2CCN(c3cc(Cl)ccc3OC)CC2)ccc1-c1nc2cc(Cl)c(Cl)cc2[nH]1 | 100 | 99 | 12
c1ccc(-c2nc(NCCCn3ccnc3)cc(-c3ccncc3)n2)cc1 | 100 | 100 | 42
Cc1cccc2[nH]cc(C3CCN(CCC4CCN(C(=O)/C=C/c5ccc(Cl)c(Cl)c5)CC4)CC3)c12 | 91 | 8 | 13
CN1CCN(CC(=O)Nc2ccc(-c3csc(-c4nc5ccccc5[nH]4)c3)cc2)CC1 | 99 | 46 | 6
CCCCCCN1CCCN(Cc2ccc(C(=O)Nc3ccc(CCC)cc3)cc2)CC1.O=C(O)C(F)(F)F | 92 | 56 | 45
CCc1ccc2nc(-c3ccc(F)cc3)nc(SCC(=O)Nc3sc(C)c(C)c3C#N)c2c1 | 98 | 5 | 0
CN(C)CCOc1ccc2c(=O)cc(CCc3cccc(F)c3F)n(CC(=O)N(C)Cc3ccc(-c4ccc(C(F)(F)F)cc4)cc3)c2c1.O=C(O)C(O)C(O)C(=O)O | 90 | 60 | 33
O=C(NCc1cccs1)[C@H](Cc1ccccc1)Nc1ccnc(NCCc2ccc(F)cc2)n1.O=C(O)C(F)(F)F | 85 | 52 | 1
Cc1noc(C)c1-c1ccc2c(Nc3ccccc3C(C)(C)C)c(C(=O)NCc3ccc(C(F)(F)F)cc3)cnc2c1.Cl | 99 | 50 | 30
COc1cc2c(cc1S(=O)(=O)c1ccc(OCc3ccc(Cl)cc3)cc1)CCN(Cc1ccc(NC(C)=O)s1)CC2 | 89 | 0 | 3
Cc1nc2nc(N)nc(N)c2c(C)c1Cc1ccc(C#N)cc1.Cl | 96 | 4 | 69
CCCC(=O)Nc1ccc(OCCCN(Cc2ccccc2F)c2ccc(C#N)c(C(F)(F)F)c2)cc1 | 89 | 93 | 7
CCn1cc(C=C2Oc3c(ccc(O)c3CN3CCCCC3)C2=O)c2ccccc21 | 100 | 99 | 0
CN(C)CC(=O)Nc1cccc(Nc2nccc(NCC(O)c3ccccc3)n2)c1 (configuration not stated) | 100 | 3 | 30
CCN(CC)CCCOc1ccc(Nc2nccc(-c3c(-c4cccc(NC(=O)c5c(F)cccc5F)c4)nn4ccccc34)n2)cc1F | 100 | 99 | 86
Cc1cc(N[C@@H](Cc2ccccc2)C(=O)NCCc2ccccc2)nc(NCCc2ccc(F)cc2)n1.O=C(O)C(F)(F)F | 99 | 89 | 9
O=C1Nc2cccc3c2C1(CCCCN1CCC(c2c(-c4ccc(F)cc4)[nH]c4ccccc24)CC1)CCC3 (configuration not stated) | 91 | 28 | 25
CCCCCNc1nc(Nc2ccccc2C)nc2ccccc12.Cl | 100 | 30 | 5
COc1ccc(NC(=O)/C=C/c2ccccc2Cl)cc1OCCN1CCC(N(C)C)CC1 | 89 | 19 | 18

SMILES | Inhibition [1] [%] | Inhibition [2] [%] | Inhibition [3] [%]
O=C(Nc1cccc(-c2csc(-c3nc4ccccc4[nH]3)c2)c1)c1ccncc1 | 100 | 61 | 64
O=C(O)C(F)(F)F.O=S(=O)(NC1CCN(c2ccnc3ccccc23)C1)c1ccc(OC(F)(F)F)cc1 (configuration not stated) | 88 | 0 | 34
CC1(C)N=C(N)N=C(NOCCCCCCONC2=NC(N)=NC(C)(C)N2)N1 | 95 | 98 | 34
O=C(c1ccc(F)cc1)N1CCOC(CCN2CCC(c3ccccc3)CC2)(c2ccc(Cl)c(Cl)c2)C1 (configuration not stated) | 88 | 84 | 29
CCNc1cc(C(=O)N[C@@H](Cc2ccc(F)c(F)c2)[C@H](O)CNC2CCCCC2)cc(N2CCCCS2(=O)=O)c1.Cl | 100 | 84 | 1
Cc1nc(-c2ccc(-c3ccc(NC(=O)Nc4ccc(I)c(OCCN(C)C)c4)cc3)c(C)c2)no1.Cl | 100 | 92 | 47
O=C(Nc1cccc(-c2ccc(CN3CCC(O)CC3)cc2)c1)c1cccc(Cl)c1.O=C(O)C(F)(F)F | 96 | 2 | 11
CC(C)(C)c1ccc(NC(=O)c2ccc(CN3CCCN(Cc4ccc(F)cc4)CC3)cc2)cc1.O=C(O)C(F)(F)F | 87 | 7 | 55
COc1ccccc1NS(=O)(=O)c1cc(C(=O)Nc2ccc(N3CCOCC3)c(S(=O)(=O)Nc3ccccc3Cl)c2)ccc1Cl | 97 | 25 | 0
CCCCOc1ccc(C(O)C(CN2CCCCC2)c2ccccc2)cc1 (configuration not stated) | 90 | 84 | 7
Cc1nnsc1C(=O)Nc1ccc(-c2cccc(-c3nc4cccc(C)c4[nH]3)c2)cc1 | 98 | 47 | 23
O=C(Nc1cc(Cl)cc(Cl)c1)c1cc(Cl)c(=O)n(Cc2ccc(Cl)cc2)c1 | 89 | 57 | 7
COc1cccc(-c2ccc(C(=O)NCC3CCCN(Cc4cccc(C(F)(F)F)c4)C3)s2)c1.O=C(O)C(F)(F)F (configuration not stated) | 85 | 18 | 10
Cc1n[nH]c2ccc(-c3ccc4nccc(N5CCC(N)CC5)c4c3)cc12.Cl | 100 | 100 | 67
Cc1ccc(C(O)CNc2ccnc(Nc3cccc(-c4csc(C)n4)c3)n2)cc1 (configuration not stated) | 92 | 31 | 17
Cc1cc(Nc2ncc3c(n2)N(C2CCC2)CC3)ccc1N1CCN(C)CC1.Cl | 100 | 100 | 27
COc1ccc(CNCc2cccc(-c3ccc(-c4nc5cccc(C)c5[nH]4)cc3)c2)cc1.O=C(O)C(F)(F)F | 100 | 70 | 23
NC(=O)c1cnc2cc(-c3ccncc3)cc(Nc3ccc(NC(=O)C4CCCCC4)cc3)c2c1 | 98 | 99 | 58
O=C(Nc1ccc(Cn2ncc(N3CCCNCC3)c(Cl)c2=O)cc1)Nc1ccc(C(F)(F)F)cc1.O=C(O)C(F)(F)F | 90 | 58 | 12
Cc1cc(N(C)CCN(C)C)nc(Nc2ccc(Br)cc2)n1 | 97 | 23 | 7

SMILES | Inhibition [1] [%] | Inhibition [2] [%] | Inhibition [3] [%]
C=CCOC(=O)N1CCC(CNCc2ccc(-c3cccc(-c4nc5cccc(C)c5[nH]4)c3)cc2)C1.O=C(O)C(F)(F)F (configuration not stated) | 100 | 99 | 25
c1ccc2cc3c(NCCN4CCOCC4)ccnc3cc2c1 | 99 | 98 | 0
COc1cc2c(C3CCN(CC4CCN(C(=O)/C=C/c5ccc(Cl)c(Cl)c5)CC4)CC3)c[nH]c2cn1 | 100 | 88 | 27
Cc1cc(C(=O)NCc2ccc(-c3c(C)noc3C)cc2)n(-c2ccc(Cl)cc2)n1 | 100 | 98 | 0
CC1CCC(C[C@@H](C(=O)N[C@@H](CCC(=O)N2CCCCC2)C(=O)Nc2nccs2)[C@H](C(C)C)N(O)C=O)CC1 (some centres not stated) | 87 | 70 | 38
CN(c1ccc2c(c1)nc(NC(=O)C1(c3cc(F)ccc3F)CC1)n2C)c1ccnc(Nc2cccc(CS(C)(=O)=O)c2)n1.O=C(O)C(F)(F)F | 89 | 46 | 42
COCCn1c(Sc2ccc(C#N)c([N+](=O)[O-])c2)nnc1-c1ccc(N(C)C)cc1 | 89 | 66 | 2
Cc1ccc(Cl)c2sc(N3CCN(C(=O)c4ccc([N+](=O)[O-])o4)CC3)nc12 | 97 | 94 | 21
CCCc1cnc2nc(N)nc(N)c2c1C | 93 | 3 | 68
CCNC(=O)Nc1ccc(N(C)c2ccnc(NC3CC3)n2)cc1 | 100 | 80 | 21
Cc1cc(-c2ccnc(Nc3cccc(C#N)c3)n2)cc(C)c1O | 88 | 54 | 50
COc1c(CN2CCOCC2)cccc1-c1cc2c(-c3ccc(C(=O)O)c(C(C)C)c3)ccnc2[nH]1.O=C(O)C(F)(F)F | 98 | 90 | 44
CC(=O)Nc1ccc(CN2CCc3ccc(NS(=O)(=O)c4cccc(OCc5ccc(Cl)cc5)c4)cc3CC2)s1 | 93 | 7 | 23
COC(=O)c1cccc(CNCc2cccc(-c3cccc(-c4nc5cc(C(F)(F)F)ccc5[nH]4)c3)c2)c1.O=C(O)C(F)(F)F | 100 | 69 | 7
COc1cc(C(=O)N2CCN(C(C)C)CC2)ccc1CN(C)CCCCN1CCN(c2cccc(Cl)c2Cl)CC1.Cl | 100 | 98 | 79
CCCCN(CCCC)CCC(O)C(=Cc1ccc(Cl)cc1Cl)c1ccc(C(F)(F)F)cc1N (configuration not stated) | 100 | 99 | 0
Cc1cc(Cl)c(S(=O)(=O)N(C)c2ccccc2)cc1OCC(=O)NC1CCCCC1 | 99 | 94 | 3
O=[N+]([O-])c1ccc(N2CCCN(C(=S)Nc3ccc(F)cc3Br)CC2)nc1 | 100 | 99 | 4
NS(=O)(=O)c1ccccc1Nc1nc(Nc2ccc(N3CCOCC3)cc2)nc2c1CCC2.O=CO | 96 | 99 | 21

Reference: ChEMBL document CHEMBL1157539, “Thousands of chemical starting points for antimalarial lead identification” (Nature, 2010)
